Inconclusive results are not listed. A number with no mark means an inactive call. The source made the active and inactive calls. Calls come from the whole dose curve; as a rule, active = well fitted inhibition curve with a large enough effect; inconclusive = small, poorly fitted or top-dose-only effect; inactive = no such curve, though single readings can be large or run the other way.
assay: qHTS screen for inhibitors of ELG1-dependent DNA repair in human embryonic kidney (HEK293T) cells expressing luciferase-tagged ELG1: MMS Viability Assay for probe SAR; details: HEK293T ELG1-luc + MMS viability, CellTiter-Glo, 16 h; series mostly up to 46.1 µM; activity change, negative = lower viability: at the top concentration
From the text: Cancer cells divide rapidly compared to normal cells in the body. During cell division, cancer cells need to duplicate their genome by DNA replication. The failure of genome duplication leads to cancer cells' death. Therefore, inhibitors of DNA replication could specifically kill cancer cells. Based on this concept, many chemotherapeutic agents were developed and have been used to treat cancer patients. However, there are a limited number of agents available in the clinical setting, and some of those that do exist have low efficacy and severe side effects. Therefore, if we can find the compounds that effectively block DNA replication either by directly damaging DNA or by inhibiting other cellular mechanisms, the options for cancer treatment will be broadened. With this in mind, we developed a quantitative high-throughput ELG1-luciferase reporter gene assay. Small molecules that specifically block ELG1 function in response to DNA damage can be identified by monitoring the suppression of luciferase activity. Since ELG1 defines a pathway for repairing DNA damage, agents blocking ELG1 function can be used to sensitize cancer cells to chemotherapeutic agents whose mechanism of action involves the induction of DNA damage. Cytotoxicity of the active compounds in the ELG1 qHTS assay with MMS stimulation (AID 493125) was assessed using the CellTiter-Glo Luminescent Cell Viability Assay kit (Promega, USA). CellTiter-Glo measures the intracellular ATP present in metabolically active cells using Ultra-Glo as the luciferase to detect ATP levels. In brief, the luciferase in the buffer catalyzes the oxidation of luciferin to oxyluciferin and light which is dependent on ATP. […] DMSO and wells with media alone were used as positive and negative controls, respectively. Inactivity to this assay is the desirable outcome. NIH Molecular Libraries Probe Production Network [MLPCN] NIH Chemical Genomics Center [NCGC] MLPCN Grant: R03 MH092164 Assay Provider: Kyungjae Myung, NHGRI, NIH
ELG1-luc HEK293T cells will be seeded in 1536-well plates at a density of 2,000 cells/well. Approximately 5 hours after plating, compounds will be added to the plate by pin tool transfer and MMS will be added by FRD dispenser (final concentration of MMS = 10 µM). 16 hours following the addition of the compounds, cell viability will be measured using CellTiter Glo.

Compound | activity change, negative = lower viability | Potency
Fc1cc(Nc2nc(-c3ccncc3)nc3ccccc23)ccc1-c1cncnc1 | 13.8% | –
Fc1ccc(Nc2nc(-c3ccncc3)nc3ccccc23)cc1F | -6.97% | –
Cc1cnccc1-c1nc(Nc2ccc(F)c(F)c2)c2ccccc2n1 | -5.06% | –
Fc1ccc(-c2ccc(Nc3nc(-c4ccncc4)nc4ccccc34)cc2F)c(F)c1 | – | 7.43 µM (active)
Fc1cccc(Nc2nc(-c3ccncc3)nc3ccccc23)c1 | -25.8% | –
Fc1ccc(Nc2nc(-c3ccncc3Cl)nc3ccccc23)cc1F | -3.34% | –
COc1cc(-c2nc(Nc3ccc(F)c(F)c3)c3ccccc3n2)cc(OC)n1 | -75.3% | –
Cc1cc(-c2nc(Nc3ccc(F)c(F)c3)c3ccccc3n2)cc(C)n1 | -8.79% | –
